From the supplement of paper PMC10981050
Where “and” joins values, the source holds several entries; their conditions need not be identical. Equal values may be shown once. Where a name gives a salt, the structure may show the parent alone.

Legend:
Assay in all cases: cell viability relative to vehicle control; higher = less cytotoxic
Details in all cases: 10 µM
K562 = tested on: K562
Outline: (§1)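 Four leukaemia lines, as CRISPR-edited mutant clones and isogenic wild-type clones, were tested against Selleck bioactive, kinase and epigenetic probe libraries after removal of identity-inconsistent compounds. Cells were exposed to a single 10 µM dose for 48 h, and CellTiter-Glo luminescence was then read. Viability was calculated relative to the on-plate vehicle control.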

MARIMO = tested on: MARIMO
Outline: as §1

MOLM14 = tested on: MOLM14
Outline: as §1

OCI-AML2 = tested on: OCI-AML2
Outline: as §1

SMILES | cell viability (K562; SRSF2 genotype: SRSF2 P95H/wt) | cell viability (K562; SRSF2 genotype: SRSF2 wt/wt) [%] | cell viability (MARIMO; SRSF2 genotype: SRSF2 P95H/wt) [%] | cell viability (MARIMO; SRSF2 genotype: SRSF2 wt/wt) [%] | cell viability (MOLM14; SRSF2 genotype: SRSF2 P95H/wt) [%] | cell viability (MOLM14; SRSF2 genotype: SRSF2 wt/wt) [%] | cell viability (OCI-AML2; SRSF2 genotype: P95H/wt) [%] | cell viability (OCI-AML2; SRSF2 genotype: wt/wt) [%]
CC(=O)OC(C)(C)/C=C/C(=O)[C@](C)(O)[C@H]1[C@H](O)C[C@@]2(C)[C@@H]3CC=C4[C@H](C[C@H](O)C(=O)C4(C)C)[C@]3(C)C(=O)C[C@]12C [Cucurbitacin B] | 19.7% and 26.4% | 28.1 | 8.8 | 16.8 | 0.7 | 0.57 | 0.29 | 3.38
CC[C@H](C)[C@@H]([C@@H](CC(=O)N1CCC[C@H]1[C@H](OC)[C@@H](C)C(=O)N[C@H](C)[C@@H](O)c1ccccc1)OC)N(C)C(=O)[C@@H](NC(=O)[C@@H](NC)C(C)C)C(C)C [Monomethyl auristatin E (MMAE)] | 11.7% and 32% | 30.1 | 7.27 | 8.86 | 0.32 | 0.5 | 0.78 | 2.69
CN1C2CCC1CC(O)C2 (stereo not given) [Tropine] | 105% and 98.9% | 97.2 | 104 | 110 | 99.5 | 103 | 94.5 | 108
Cc1ccccc1-n1c(CF)nc2ccc(N)cc2c1=O [Afloqualone] | 88.1% and 90.6% | 86.5 | 84.5 | 95.7 | 93.2 | 96.2 | 110 | 94.4
COc1ccc2c(c1OC)CC1c3c(cc4c(c3-2)OCO4)CCN1C (stereo not given) [Crebanine] | 93.7% and 93.3% | 95.9 | 80.5 | 83 | 95.9 | 93.4 | 80.6 | 84.5
O=Cc1ccccc1 [Benzoic aldehyde] | 98.9% and 98% | 95 | 86.4 | 91.5 | 93 | 92.4 | 85.4 | 88.3
c1cc2c(cc1[C@H]1OC[C@H]3[C@@H]1CO[C@@H]3c1ccc3c(c1)OCO3)OCO2 [Sesamin (Fagarol)] | 92.3% and 97.8% | 97.3 | 94.2 | 111 | 98.8 | 105 | 100 | 102
CN1[C@@H]2CC[C@H]1C[C@@H](OC(=O)C(CO)c1ccccc1)C2 (stereo not given in full) [Atropine sulfate] | 105% and 99.4% | 100 | 105 | 112 | 110 | 107 | 94 | 97.8
CCN1C[C@]2(COC)CC[C@H](OC)[C@]34C1[C@H](C[C@H]23)[C@@]1(O)C[C@H](OC)[C@H]2C[C@@H]4[C@@H]1[C@H]2O [Talatisamine] | 110% and 104% | 108 | 104 | 108 | 105 | 106 | 101 | 107
CN1C(=O)CCS(=O)(=O)C1c1ccc(Cl)cc1 (stereo not given) [Chlormezanone (Trancopal)] | 102% and 101% | 93.5 | 97 | 96.7 | 93.1 | 97.2 | 94.1 | 95.6
O=C(O)C(=O)CBr [Bromopyruvic acid] | 99.8% and 89.6% | 90.3 | 90 | 97.8 | 91.6 | 94.7 | 94.7 | 93.9
Cc1c(Cl)c(OCC(=O)N2CCN(C)CC2)nc2sc(C(=O)NC3CC3)c(N)c12 | 80.2% and 60.3% | 66 | 40.5 | 30.8 | 81.9 | 51 | 27.8 | 33.5
COc1cc([C@@H]2c3cc4c(cc3[C@@H](O)[C@H]3COC(=O)[C@H]23)OCO4)cc(OC)c1O [4'-Demethylepipodophyllotoxin] | 36.4% and 51% | 51.2 | 26.8 | 31.3 | 13.4 | 6.99 | 20.9 | 24.2
CC[C@@]1(O)C(=O)OCc2c1cc1n(c2=O)Cc2cc3ccccc3nc2-1 [Camptothecin] | 27.3% and 26.7% | 21.8 | 5.71 | 3.67 | 3.1 | 1.35 | 3.26 | 3.91
COc1cc(-n2c(=S)[nH]c3ccccc3c2=O)c(Cl)cc1Cl [Mdivi-1] | 91.9% and 96.6% | 94.2 | 90.7 | 95.2 | 91 | 102 | 109 | 116
C/C=C(\C)C(=O)N[C@@H](c1ccccc1)[C@@H](O)C(=O)O[C@H]1C[C@@]2(O)[C@@H](OC(=O)c3ccccc3)[C@@H]3[C@]4(OC(C)=O)CO[C@@H]4C[C@H](O)[C@@]3(C)C(=O)[C@H](OC(C)=O)C(=C1C)C2(C)C [Cephalomannine] | 22.2% and 39.2% | 31 | 7.43 | 5.47 | 9.27 | 2.7 | 7.08 | 10.9
COc1cc(OC)c(OC)cc1C=O [Asaraldehyde (Asaronaldehyde)] | 110% and 107% | 106 | 100 | 114 | 110 | 105 | 102 | 105
O=C(CBr)c1ccc(O)cc1 [PTP Inhibitor I] | 106% and 101% | 107 | 103 | 104 | 97.2 | 108 | 104 | 103
CC(C)NCC(O)c1ccccc1Cl (stereo not given) [Clorprenaline HCL] | 98.2% and 96.8% | 104 | 98.2 | 107 | 95.2 | 101 | 108 | 99.1
CCC12C=CCN3CC[C@@]4(c5ccc(OC)cc5N(C)[C@H]4[C@@](O)(C(=O)OC)[C@@H]1OC(C)=O)[C@@H]32 (stereo not given in full) [Vindoline] | 96.8% and 99.8% | 99.4 | 101 | 107 | 105 | 105 | 103 | 116

SMILES | cell viability (K562; SRSF2 genotype: SRSF2 P95H/wt) | cell viability (K562; SRSF2 genotype: SRSF2 wt/wt) [%] | cell viability (MARIMO; SRSF2 genotype: SRSF2 P95H/wt) [%] | cell viability (MARIMO; SRSF2 genotype: SRSF2 wt/wt) [%] | cell viability (MOLM14; SRSF2 genotype: SRSF2 P95H/wt) [%] | cell viability (MOLM14; SRSF2 genotype: SRSF2 wt/wt) [%] | cell viability (OCI-AML2; SRSF2 genotype: P95H/wt) [%] | cell viability (OCI-AML2; SRSF2 genotype: wt/wt) [%]
N#CC(C#N)=Cc1ccc(O)c(O)c1 [AG 18 (Tyrphostin 23)] | 86.3% and 84.4% | 80.7 | 78.4 | 79.8 | 81.5 | 86.5 | 78.8 | 82
CCC1=C[C@H]2CN3CCc4c([nH]c5ccccc45)[C@](C(=O)OC)(C2)[C@H]13 [Catharanthine] | 92.4% and 94% | 95.2 | 81 | 86.6 | 87.8 | 95.5 | 92 | 96.2
COc1cc2c3c(c1OC)-c1ccccc1C[C@H]3N(C)CC2 [Nuciferine] | 102% and 108% | 102 | 102 | 108 | 102 | 104 | 96.3 | 106
ClC(Cl)=C(c1ccc(Cl)cc1)c1ccc(Cl)cc1 | 103% and 96.8% | 106 | 89.6 | 99.1 | 96.8 | 105 | 100 | 108
CC1=C2C(=O)[C@H]3[C@@H](CC=C4C[C@@H](O)CC[C@@]43C)[C@@H]2CC[C@]12O[C@@H]1C[C@H](C)CN[C@H]1[C@H]2C [Jervine] | 91.9% and 81.4% | 85.2 | 89.1 | 98.5 | 91.4 | 101 | 92.7 | 92.4
CC12NC(Cc3ccccc31)c1ccccc12 (single isomer, unassigned; (+)) [(+)-MK 801 maleate] | 92.8% and 93.5% | 93.2 | 85.7 | 91.7 | 91 | 91.5 | 86.7 | 99.1
CCCN1C[C@H](CSC)C[C@@H]2c3cccc4[nH]cc(c34)C[C@H]21 [Pergolide mesylate] | 86.1% and 87.8% | 89.7 | 91.7 | 103 | 69.6 | 83.5 | 84 | 93.1
CC(C)[C@]12O[C@H]1[C@@H]1O[C@@]13[C@@]1(C)CCC4=C(COC4=O)[C@@H]1C[C@@H]1O[C@@]13C2=O [Triptonide] | 5.3% and 13.3% | 8.48 | 12.8 | 5.79 | 2.66 | 0.71 | 5.01 | 15.2
Cc1ccccc1-n1c(Cn2ncc3c(N)ncnc32)nc2cccc(C)c2c1=O | 93.5% and 98.8% | 91.3 | 90.7 | 93.7 | 81.9 | 81.3 | 81.5 | 83.9
COc1cc(C2OCC3C(c4cc(OC)c(OC5OC(CO)C(O)C(O)C5O)c(OC)c4)OCC23)cc(OC)c1OC1OC(CO)C(O)C(O)C1O (stereo not given) [Eleutheroside E] | 104% and 98.2% | 101 | 97.3 | 97.9 | 98.5 | 107 | 102 | 112
C=C1CCC2C(/C=C(\C)C(=O)C3(OC(C)=O)CC(C)C(OC(=O)c4ccccc4)C3C1OC(C)=O)C2(C)C (stereo not given) [Euphorbia factor L3] | 48% and 62.5% | 59.5 | 34.8 | 33.8 | 47.6 | 32.9 | 65.8 | 22.4
NC(=O)CN1CCCC1=O [Piracetam] | 96.1% and 103% | 98.7 | 102 | 102 | 99.6 | 105 | 103 | 112
O=C(O[C@H]1C[N+]2(CCCOc3ccccc3)CCC1CC2)C(O)(c1cccs1)c1cccs1 [Aclidinium Bromide] | 104% and 98.9% | 101 | 108 | 111 | 103 | 106 | 106 | 106
C/C(=C\c1csc(C)n1)[C@@H]1C[C@@H]2O[C@]2(C)CCC[C@H](C)[C@H](O)[C@@H](C)C(=O)C(C)(C)[C@@H](O)CC(=O)O1 [Patupilone (EPO906, Epothilone B)] | 29% and 37% | 39.4 | 7.88 | 6.51 | 8.36 | 2.95 | 6.03 | 11.7
CC(C)c1ccc(CO)cc1 [4-Isopropylbenzyl Alcohol] | 107% and 98.3% | 97.1 | 99.9 | 110 | 102 | 105 | 87.7 | 97.4
Cc1cc(C(=O)CN2CCCC2)c(C)n1-c1ccc(F)cc1 | 93.7% and 94% | 89.1 | 80.6 | 98.2 | 83.7 | 94.7 | 88.4 | 85.8
COC1=C[C@@H]2[C@@H]3Cc4ccc(OC)c(O)c4[C@]2(CCN3C)CC1=O [Sinomenine (Cucoline)] | 103% and 95.1% | 90.5 | 97.9 | 96.2 | 89.9 | 97.3 | 95 | 97.8
CC1C(=O)OC2C(O)C34C5OC(=O)C3(OC3OC(=O)C(O)C34C(C(C)(C)C)C5O)C12O (stereo not given) [Ginkgolide C] | 98.9% and 97.9% | 94.4 | 93.5 | 97.6 | 103 | 103 | 102 | 105
C[C@@]12N[C@@H](Cc3ccccc31)c1ccccc12 [(-)-MK 801 maleate] | 105% and 106% | 108 | 101 | 100 | 100 | 112 | 98.3 | 90.7
Cc1sc2c(c1C)C(c1ccc(Cl)cc1)=N[C@@H](CC(=O)Nc1ccc(O)cc1)c1nnc(C)n1-2 | 60.9% and 68.8% | 71.9 | 27.3 | 35.8 | 18 | 14.1 | 17.7 | 32.3
